# Results taken from PubChem BioAssay (EPA / NIEHS).
# Inconclusive results are not listed. Active and inactive are the calls of the source. How the source made its calls: active means hit-call score of the fitted dose curve at least 0.9, where 1 is the maximum; inconclusive means response in the unintended direction; inactive means score below 0.9.
# Experiments:
# [1] = target: Cellular tumor antigen p53 (Homo sapiens) (UniProt P04637); experiment: TOX21_p53_BLA_p5_ratio: Tox21 HCT-116 p53 Agonism Beta-lactamase Assay, Ratio, Phase 5 (AID 2283599)
# Sequence of Cellular tumor antigen p53 (Homo sapiens) (P04637 whole entry, looked up): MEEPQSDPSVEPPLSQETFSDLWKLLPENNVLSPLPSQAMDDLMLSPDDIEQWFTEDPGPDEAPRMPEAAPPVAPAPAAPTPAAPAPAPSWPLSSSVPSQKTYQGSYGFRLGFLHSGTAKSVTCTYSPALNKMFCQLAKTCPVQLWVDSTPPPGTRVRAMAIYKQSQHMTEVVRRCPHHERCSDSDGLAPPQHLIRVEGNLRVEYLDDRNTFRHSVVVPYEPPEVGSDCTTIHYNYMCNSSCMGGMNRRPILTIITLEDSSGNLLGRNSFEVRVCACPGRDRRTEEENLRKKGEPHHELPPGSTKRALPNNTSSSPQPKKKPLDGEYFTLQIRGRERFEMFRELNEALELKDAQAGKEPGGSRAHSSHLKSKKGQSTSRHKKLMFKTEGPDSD
# How it was run: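 HCT-116 p53-bla cells (4000/well) plated 5 h, dosed with compound (217-fold DMSO dilution) for 16 h at 37 C; CCF4-AM substrate 2 h at room temperature. Activity is the 460/530 nm emission ratio (405 nm excitation), fitted in gain-of-signal direction versus DMSO.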
# [2] = TOX21_p53_BLA_p5_viability: Viability Assessment in the Tox21 HCT-116 p53 Agonism Beta-lactamase Assay, Phase 5 (AID 2283600)
# How it was run: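 ATP luminescence (CellTiter-Glo, 30 min, RT) served as the viability read-out, with loss of signal indicating cytotoxicity. Compounds in DMSO were pinned at a 217-fold dilution onto 4000 cells/well and incubated 16 h, 37C.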
# [3] = target: Cellular tumor antigen p53 (Homo sapiens) (UniProt P04637); experiment: TOX21_p53_BLA_p4_ratio: Tox21 HCT-116 p53 Agonism Beta-lactamase Assay, Ratio, Phase 4 (AID 2283601)
# How it was run: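 HCT-116 p53 beta-lactamase reporter cells (4000/well) preincubated 5 h, then compound (217-fold dilution of DMSO stock) for 16 h at 37C. CCF4-AM substrate added 2 h at room temperature; 460/530 nm emission ratio fitted upward versus DMSO.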
# [4] = Tanguay_ZF_120hpf_MORT_legacy: (Legacy) Oregon State University Tanguay Lab 120 Hour Post-fertilization zebrafish Assay for Mortality (AID 2283633);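 on AC50: fitted as increase in binary mortality versus DMSO negative control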
# How it was run: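 Brightfield scoring of embryo death (binary) at 24 and 120 hpf; static exposure 6–120 hpf, 28C, sealed and foil-covered. Pronase-dechorionated 5D wild-type larvae, single embryo per well. DMSO 0.64% v/v; trimethyltin chloride 5uM positive control.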
# [5] = Tanguay_ZF_120hpf_YSE_legacy: (Legacy) Oregon State University Tanguay Lab 120 Hour Post-fertilization zebrafish Assay for Yolk Sac Edema (AID 2283634);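 on AC50: actives raise the incidence of yolk sac edema above the DMSO baseline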
# How it was run: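 Binary brightfield scoring of yolk sac edema at 120 hpf; DMSO baseline, gain-of-signal fitting. Dechorionated 5D larvae, one per well, static exposure 6–120 hpf, 28C, 0.64% DMSO. Dead embryos not scored.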
# [6] = Tanguay_ZF_120hpf_EYE_legacy: (Legacy) Oregon State University Tanguay Lab 120 Hour Post-fertilization zebrafish Assay for Eye Malformation (AID 2283636);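 further: binary presence or absence of eye malformation scored by brightfield in 120 hpf larvae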
# How it was run: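 5D wild-type embryos, pronase-dechorionated at 4 hpf; static exposure 6–120 hpf, 28C, dark; DMSO 0.64% final; 5uM trimethyltin chloride positive control. Binary eye-defect scoring at 120 hpf; dead embryos not scored.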
# [7] = Tanguay_ZF_120hpf_SNOU_legacy: (Legacy) Oregon State University Tanguay Lab 120 Hour Post-fertilization zebrafish Assay for Snout Malformation (AID 2283637)
# How it was run: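 Binary brightfield scoring of snout malformation at 120 hpf. Dechorionated 5D wild-type embryos, one per well, static exposure from 6 hpf at 28C, sealed and dark; final DMSO 0.64% (vol/vol), DMSO as baseline; 5uM trimethyltin chloride positive control.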
# [8] = Tanguay_ZF_120hpf_OTIC_legacy: (Legacy) Oregon State University Tanguay Lab 120 Hour Post-fertilization zebrafish Assay for Otic Vesicle Malformation (AID 2283639)
# How it was run: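 Binary scoring of otic vesicle defects at 120 hpf in zebrafish (Tropical 5D) held under static exposure at 28C, sealed and shaded, with final DMSO 0.64%. Embryos dying by 24 or 120 hpf excluded; fitted positively against DMSO.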
# [9] = Tanguay_ZF_120hpf_PE_legacy: (Legacy) Oregon State University Tanguay Lab 120 Hour Post-fertilization zebrafish Assay for Pericardial Edema (AID 2283640);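 on AC50: potency for increased incidence of pericardial edema versus DMSO baseline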
# How it was run: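 Static waterborne exposure, 5D wild-type embryos, 28C, to 120 hpf; final DMSO 0.64% (vol/vol). Binary PE call at 120 hpf by brightfield; fitted upward vs DMSO baseline. 5uM trimethyltin chloride as positive control.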
# [10] = Tanguay_ZF_120hpf_BRAI_legacy: (Legacy) Oregon State University Tanguay Lab 120 Hour Post-fertilization zebrafish Assay for Brain Malformation (AID 2283641)
# How it was run: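 Read-out: binary brain morphology call at 120 hpf (brightfield), fitted in gain-of-signal direction vs DMSO. Wild-type Tropical 5D embryos, static exposure, 28C, 0.64% DMSO final; 5uM trimethyltin chloride as positive control.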
# [11] = Tanguay_ZF_120hpf_SOMI_legacy: (Legacy) Oregon State University Tanguay Lab 120 Hour Post-fertilization zebrafish Assay for Somite Malformation (AID 2283647)
# How it was run: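 Binary brightfield scoring of somite defects at 120 hpf in 5D wild-type larvae; one dechorionated embryo per well, static exposure from 6 hpf, 28C, sealed and dark. Final DMSO 0.64%; trimethyltin chloride 5uM positive control.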
# [12] = Tanguay_ZF_120hpf_PFIN_legacy: (Legacy) Oregon State University Tanguay Lab 120 Hour Post-fertilization zebrafish Assay for Pectoral Fin Malformation (AID 2283648);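 further: each larva judged yes or no for fin defect by brightfield with dead larvae skipped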
# How it was run: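 Binary pectoral fin malformation call at 120 hpf by brightfield microscopy; 5D wild-type zebrafish, chorion removed at 4 hpf, one embryo per well from 6 hpf, static exposure at 28C; DMSO (0.64% final) as baseline.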
# [13] = Tanguay_ZF_120hpf_CFIN_legacy: (Legacy) Oregon State University Tanguay Lab 120 Hour Post-fertilization zebrafish Assay for Caudal Fin Malformation (AID 2283649)
# How it was run: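 Dechorionated 5D wild-type zebrafish, static exposure 6–120 hpf, 28C, sealed and dark, 0.64% v/v DMSO final. Binary fin-malformation call at 120 hpf, brightfield; gain of signal vs DMSO baseline.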
# [14] = Tanguay_ZF_120hpf_PIG_legacy: (Legacy) Oregon State University Tanguay Lab 120 Hour Post-fertilization zebrafish Assay for Pigmentation Malformation (AID 2283650);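 further: dechorionated Tropical 5D zebrafish embryos exposed singly from 6 to 120 hpf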
# How it was run: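 Brightfield scoring of pigmentation malformation at 120 hpf, recorded as binary present/absent per larva. Exposure: dechorionated 5D wild-type embryos, one per well, static from 6 hpf at 28C, final DMSO 0.64% (vol/vol). Dead embryos not scored.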
# [15] = Tanguay_ZF_120hpf_SWIM_legacy: (Legacy) Oregon State University Tanguay Lab 120 Hour Post-fertilization zebrafish Assay for Swim Bladder Malformation (AID 2283654);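 further: swim bladder malformation in each larva scored yes or no under brightfield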
# How it was run: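 Tropical 5D embryos dechorionated at 4 hpf; 1 embryo/well from 6 hpf; static, sealed, dark exposure at 28C until 120 hpf; final DMSO 0.64%; 5uM trimethyltin chloride positive control; swim bladder defect recorded yes/no; dead embryos not scored.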
# [16] = Tanguay_ZF_120hpf_AXIS_legacy: (Legacy) Oregon State University Tanguay Lab 120 Hour Post-fertilization zebrafish Assay for Body Axis Malformation (AID 2283635);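 on AC50: potency for an increased fraction of larvae scored with body axis malformation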
# How it was run: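 Embryos: 5D wild-type, pronase-dechorionated 4 hpf; static exposure 6–120 hpf, 28C, sealed, dark, 1 embryo/well, 0.64% DMSO. 120 hpf axis malformation scored present/absent; dead embryos excluded. Analysed as gain of signal vs DMSO.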
# [17] = Tanguay_ZF_120hpf_CIRC_legacy: (Legacy) Oregon State University Tanguay Lab 120 Hour Post-fertilization zebrafish Assay for Circulatory Malformation (AID 2283651)
# How it was run: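 Binary circulatory malformation call at 120 hpf by brightfield imaging of zebrafish larvae; chorion removed at 4 hpf, static exposure from 6 hpf in sealed dark plates at 28C, final DMSO 0.64%; non-mortality endpoints skipped if embryo died.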
# [18] = Tanguay_ZF_120hpf_JAW_legacy: (Legacy) Oregon State University Tanguay Lab 120 Hour Post-fertilization zebrafish Assay for Jaw Malformation (AID 2283638)
# How it was run: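 Binary jaw-malformation calls at 120 hpf by brightfield imaging; DMSO (0.64% v/v) = baseline. Embryos: 5D wild-type, pronase-dechorionated, one per well from 6 hpf, static exposure, 28C, sealed, dark.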
compound,measurement,setting,value
O=C(O)Cc1cc(I)c(Oc2cc(I)c(O)c(I)c2)c(I)c1,AC50,[1],30.6 µM (active)
same,AC50,[2],49.3 µM (active)
same,AC50,[3],33.1 µM (active)
same,AC50,[4],8.91 µM (active)
same,outcome,[5],inactive
same,AC50,[6],0.0114 µM (active)
same,AC50,[7],0.00601 µM (active)
same,outcome,[8],inactive
same,outcome,[9],inactive
same,AC50,[10],0.00612 µM (active)
same,outcome,[11],inactive
same,outcome,[12],inactive
same,outcome,[13],inactive
same,AC50,[14],0.0192 µM (active)
same,outcome,[15],inactive
COc1ccc([N+](=O)[O-])cc1N,outcome,[1],inactive
same,outcome,[2],inactive
same,outcome,[3],inactive
same,outcome,[4],inactive
same,outcome,[5],inactive
same,outcome,[16],inactive
same,outcome,[6],inactive
same,outcome,[7],inactive
same,outcome,[8],inactive
same,outcome,[9],inactive
same,outcome,[11],inactive
same,outcome,[12],inactive
same,outcome,[13],inactive
same,outcome,[17],inactive
same,outcome,[15],inactive
CCc1ccc(CCOc2ccc(CC3SC(=O)NC3=O)cc2)nc1 (configuration not stated),outcome,[1],inactive
same,outcome,[2],inactive
same,outcome,[3],inactive
same,outcome,[4],inactive
same,outcome,[5],inactive
same,outcome,[6],inactive
same,outcome,[7],inactive
same,outcome,[8],inactive
same,outcome,[9],inactive
same,outcome,[10],inactive
same,outcome,[11],inactive
same,outcome,[12],inactive
same,outcome,[13],inactive
same,outcome,[14],inactive
CCCCC(CC)COC(=O)CCCCC(=O)OCC(CC)CCCC (configuration not stated),outcome,[1],inactive
same,outcome,[2],inactive
same,outcome,[3],inactive
same,outcome,[4],inactive
same,outcome,[5],inactive
same,outcome,[6],inactive
same,outcome,[7],inactive
same,outcome,[18],inactive
same,outcome,[8],inactive
same,outcome,[9],inactive
same,outcome,[10],inactive
same,outcome,[11],inactive
same,outcome,[12],inactive
same,outcome,[13],inactive
same,outcome,[14],inactive
same,outcome,[15],inactive
OC1CCC(C2CCCCC2)CC1 (configuration not stated),outcome,[1],inactive
same,outcome,[2],inactive
same,outcome,[3],inactive
same,outcome,[4],inactive
same,outcome,[5],inactive
same,outcome,[16],inactive
same,outcome,[6],inactive
same,outcome,[7],inactive
same,outcome,[8],inactive
same,outcome,[9],inactive
same,outcome,[10],inactive
same,outcome,[11],inactive
same,outcome,[12],inactive
same,outcome,[13],inactive
same,outcome,[14],inactive
same,outcome,[15],inactive
COCC(C)O (configuration not stated),outcome,[1],inactive
same,outcome,[2],inactive
same,outcome,[3],inactive
same,outcome,[4],inactive
same,outcome,[5],inactive
same,outcome,[16],inactive
same,outcome,[6],inactive
same,outcome,[7],inactive
same,outcome,[8],inactive
same,outcome,[9],inactive
same,outcome,[10],inactive
same,outcome,[11],inactive
same,outcome,[12],inactive
same,outcome,[14],inactive
same,outcome,[15],inactive
CCCOC(=O)c1ccc(O)cc1,outcome,[1],inactive
same,outcome,[2],inactive
same,outcome,[3],inactive
same,outcome,[4],inactive
same,AC50,[5],35 µM (active)
same,AC50,[16],46.4 µM (active)
same,outcome,[6],inactive
same,AC50,[7],39.3 µM (active)
same,AC50,[8],40 µM (active)
same,AC50,[9],11 µM (active)
same,AC50,[10],41.4 µM (active)
same,AC50,[11],33.3 µM (active)
same,AC50,[12],45.8 µM (active)
same,AC50,[13],75.8 µM (active)
same,AC50,[14],49.1 µM (active)
same,AC50,[15],10.6 µM (active)
